# From PubChem BioAssay
# Compounds with a hit are over-represented: about 4.8% of the library has one in this group of screens.
# ATXN2 expr inh = inhibitors of ATXN2 expression; hit rate 0.72% among 360,000; Potency, µM (series often up to 57 µM), for the others: top-dose activity change, negative = inhibition, most hits filed as inhibitors; HEK-293 ATXN2-luciferase reporter, luminescence, 24 h; also: potency is read from the fitted curve at half-maximal effect; % is scaled to controls: 0 for no effect and ±100 for the full control effect; nearly all actives have a fitted effect of over 55% in size
#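 ATXN2-luciferase reporter cells (luciferase flanked by upstream and downstream ATXN2 gene portions) were treated 24 h at 37 °C with compounds at up to 57 uM. SteadyGlo luminescence gave expression; GF-AFC fluorescence gave viability.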
# USP1 inh = blocks the human USP1/UAF1 deubiquitinase complex | Potency, µM (titrated, usually from 57.1 µM), for the others: at the top dose activity change, negative = inhibition, usual class: inhibitors | AID 743255 | O94782 | hit rate 0.23% among 390,000 | recombinant USP1/UAF1, Ub-Rhodamine cleavage fluorescence; also: potency is read from the fitted curve at half-maximal effect; % is scaled to controls: 0 for no effect and ±100 for the full control effect; nearly all actives have a fitted effect of over 60% in size
# Target sequence (O94782 whole entry, looked up): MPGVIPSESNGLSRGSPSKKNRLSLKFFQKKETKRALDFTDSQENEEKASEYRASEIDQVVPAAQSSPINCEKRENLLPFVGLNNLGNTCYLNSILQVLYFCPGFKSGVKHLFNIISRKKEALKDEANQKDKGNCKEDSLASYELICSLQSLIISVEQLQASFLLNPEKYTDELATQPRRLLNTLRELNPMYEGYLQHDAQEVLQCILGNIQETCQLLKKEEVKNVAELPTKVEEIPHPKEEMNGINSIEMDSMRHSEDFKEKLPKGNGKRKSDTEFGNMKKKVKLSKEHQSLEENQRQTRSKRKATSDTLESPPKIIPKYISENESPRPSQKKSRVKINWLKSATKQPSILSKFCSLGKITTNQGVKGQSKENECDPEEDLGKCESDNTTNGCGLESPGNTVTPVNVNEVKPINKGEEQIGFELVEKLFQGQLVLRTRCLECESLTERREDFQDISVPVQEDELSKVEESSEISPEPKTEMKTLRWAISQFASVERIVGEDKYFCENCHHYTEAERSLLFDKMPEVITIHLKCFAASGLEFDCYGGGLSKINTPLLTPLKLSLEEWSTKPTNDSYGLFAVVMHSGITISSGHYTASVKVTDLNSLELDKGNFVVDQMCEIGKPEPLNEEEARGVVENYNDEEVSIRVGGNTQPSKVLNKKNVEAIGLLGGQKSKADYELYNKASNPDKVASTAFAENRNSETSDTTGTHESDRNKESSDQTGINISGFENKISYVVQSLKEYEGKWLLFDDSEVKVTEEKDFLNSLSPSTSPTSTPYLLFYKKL
#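 In this screen, compounds sit with the deubiquitinase complex (1nM) for 15 min at room temperature before Ub-Rho is added at 150nM final. Fluorescence rise is then followed for 6 reads every 60 seconds.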
# IL1B secr inh = inflammasome signaling inhibition, IL-1 beta readout. AID 743279. THP-1 LPS/ATP IL-1B secretion, AlphaLISA, 16 h; hits give low values. activity change, % at 57.5 µM. hit rate 4.7% among 360,000; in the data active = activity change below about -50%; inconclusive = mostly about -30% to -49%; also: % is scaled to controls: 0 for no effect and ±100 for the full control effect
#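 THP-1 cells pretreated 1 hr with compounds (up to 57.5 uM final), then stimulated with LPS (250 ng/mL final) plus ATP (1.25 mM final); secreted IL-1B measured by AlphaLISA after 16 hr, decreased signal indicating inhibition.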
# ATXN viability = reduces viability in counter-screen for ATXN expression inhibitors | S2 cells (HEK-293 line with an ATXN2-luciferase reporter) viability, CellTiter-Fluor protease fluorescence, 24 h | hit rate 0.49% among 400,000 | Potency, µM (doses to about 56.7 µM), most hits filed as cytotoxic; also: potency is read from the fitted curve at half-maximal effect; nearly all actives have a fitted effect of over 40% in size
# USP2a inh = inhibitors of human ubiquitin-specific protease USP2a; O75604; USP2 core, Ub-CHOP2 coupled fluorogenic reporter, 485/531; Potency, µM (doses to about 38.3 µM), without a hit: at the highest dose activity change, negative = inhibition, actives largely listed as inhibitors; hit rate 0.01% among 330,000;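 also: potency is read from the fitted curve at half-maximal effect; plate controls were DMSO wells for no effect and full inhibition by NEM control for full effect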
#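 Cell-free coupled assay: 10nM USP2 core preincubated 30min RT with compound in Tris-HCl pH 8.0/CaCl2/CHAPS buffer, then 25nM Ub-CHOP2 and 25nM reporter substrate; fluorescence (Ex 485/Em 531) read after 60min RT, normalized to NEM inhibition, concentration-response curves fitted.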
# The depositor's hits bear a star; i = inactive; ? = inconclusive; / = no result shown; ! = not active in a repeat; [ ] = remark or other dose. Unless noted, calls follow the shape of the dose curve; as a rule, active = well fitted curve in the direction sought with a large enough effect; inconclusive = small, poorly fitted or top-dose-only effect, or another doubt; inactive = no such curve, though single readings can be large; an effect the other way counts as inactive or inconclusive.
SMILES,ATXN2 expr inh,USP1 inh,IL1B secr inh,ATXN viability,USP2a inh
Cc1ccc2sc(C)[n+](CCO)c2c1,-24%[11.3 µM],-16%,-71*,i,1%
S=C(Nc1ccc(Cl)cc1)NC1CCN(Cc2ccccc2)CC1,?,-10%,-94*,i,-1%
CCn1c(/C=C/c2ccccc2)nc2ccccc21,56%,-24%,-8,i,0%
O=C(NC1(C(F)(F)F)N=C(c2ccccc2)N(C2CCCCC2)C1=O)c1ccc(F)cc1 (stereo not drawn),5%,-31%,/,i,/
OCC1(CCOc2ccccc2)CCN(Cc2cn[nH]c2-c2ccc(F)cc2)CC1,-20%,-7%,-57*,i,0%
CC1C(c2ccccc2)N(C)C(c2ccccc2)C(C)C1(O)C#Cc1ccccc1 (stereo not drawn),-30%,-23%,-65*,?,3%
O=C(Nc1ccc(Cl)cc1)C1Cc2c(-c3ccccc3)ccnc2O1 (stereo not drawn),-23%,/,-79*,i,/
Cc1cc(Cl)c(OCCCNC2CCCC2)c(Br)c1,-28%,-10%,-73*,i,0%
Cc1cc(Br)ccc1NC(=O)CNC(=O)Cn1ncc(Cl)c(Cl)c1=O,4.7µM*,-9%,-98*,3.4µM*,0%
O=C1c2ccccc2C(=O)c2c(/C=C/N3CCCCC3)ccnc21,?,?,-107*,?,/
O=C(N/N=C/c1ccc(N2CCOCC2)cc1)c1ccc(NS(=O)(=O)c2cccs2)cc1,-18%,-8%,-7,/,6%
O=C(Cc1n[nH]c(=O)[nH]c1=O)N/N=C/c1c(O)ccc2ccccc12,-16%,-3%,-11,i,-5%
Cc1cc2nc(-c3cccc(NC(=O)CSc4ccc(Cl)cc4)c3)oc2cc1C,96%,-18%,/,i,/
OC(c1ccc2ccccc2c1)c1ncc(-c2ccc(C(F)(F)F)cc2)[nH]1 (stereo not drawn),?,/,-8,?,/
O=C(c1ccccc1)c1ccc(O)cc1O,/,28µM*,0,i,?
COc1ccc(-c2cn[nH]c2-c2ccc(OCc3ccccc3)cc2O)cc1OC,-26%,-12%,-101*,?,-12%
CN1CC(c2ccccc2)C2(SC(=S)N(Cc3ccco3)C2=O)C12C(=O)Nc1ccccc12 (stereo not drawn),?,-26%,-69*,?,-10%
CCN1CCCC1CNC(=O)c1cnn(-c2nccc(-c3ccccc3OC)n2)c1-c1ccco1 (stereo not drawn),/,/,/,i,/
CCCCCCCCN1C(=O)[C@H](CC(=O)N2CCN(C(=O)OCC)CC2)C[C@@]2(C(=O)OC)CC(C)(C)CC=C12,/,/,-28,/,/
COc1cccc(/C=C/C(=O)c2ccc[nH]2)c1,102%,-16%,-93*,i,-5%
CC(=O)NO,0%,-25%,15,i,/
CCc1nc(SCc2ccc(Cl)cc2)n[nH]1,30%,-13%,-19,i,2%
C[C@H]1COC(=O)[C@H](CC(=O)OC(C)(C)C)C/C=C\C[C@@H](CC(=O)N[C@@H](CO)Cc2ccccc2)C(=O)N1,7%,-6%,-3,i,-1%
CCS(=O)(=O)c1ccc(OC)c(C(=O)OC)c1,12%,/,/,i,/
CCC(=O)OCCNc1cc(Sc2nc3ccccc3[nH]2)c2nonc2c1[N+](=O)[O-],28µM*,-5%,-101*,28µM*,2%
SMILES,ATXN2 expr inh,USP1 inh,IL1B secr inh,ATXN viability,USP2a inh
COc1ccc(C(C(=O)NCCC(C)C)N(CCO)C(=O)c2snc(C(N)=O)c2N)cc1 (stereo not drawn),0%,-10%,-22,i,1%
N=c1c2c(ncn1Cc1ccco1)Oc1c(ccc3ccccc13)C2c1ccccc1 (stereo not drawn),?,-30%,?,?,1%
O=C(Nc1cccnc1)Nc1cc(Cl)cc(Cl)c1,-18%,-10%,-101*,i,-1%
COc1ccc(Nc2ncnc3sc(-c4ccccc4)cc23)cc1OC,-5%,0%,?,i,4%
Cc1nnc(SCC(=O)c2c(N)n(C)c(=O)n(C)c2=O)n1Cc1ccccc1,-3%,?,-54*,i,5%
CC(C)(C)CC(C)(C)c1ccc(OCCOCC[N+](C)(C)Cc2ccccc2)cc1,28µM*!,-30%,-25,/,?
COc1ccc(-c2nc3ccccc3n2Cc2ccccc2)cc1,-37%,-30%,-1,?,-11%
CC(=O)CC1OC(=O)C(Br)=C1NCc1ccccc1 (stereo not drawn),?,-21%,-100*,/,-1%
O=C(CSc1nnc(-c2ccncc2)o1)c1cccc([N+](=O)[O-])c1,?,5%,-51*,i,0%
Cc1sc(N)nc1-c1ccccc1,15%,-11%,14,i,-3%
CCN(CC(=O)Nc1ccc(NC(C)=O)cc1)C(=O)CCCN1C(=O)c2ccccc2C1=O,1%,-18%,13,i,0%
COc1ccc(-c2ccc(C(=O)NCc3cccs3)c3occc23)c(C)c1,-27%,/,-23,i,/
Cc1ccc(F)cc1C(=O)N1CCCC1(C)C(=O)NCC(C)C (stereo not drawn),2%,/,22,i,/
Clc1ccc(-c2nnc(NCc3ccccc3)c3ccccc23)cc1,-24%,-21%,-94*,i,-1%
CCC1(CC)C(C#N)C(=O)NC(=O)C1C#N (stereo not drawn),7%,-4%,1,i,/
CCc1ccc2[nH]c(=O)c(CN(CC3CCCO3)C(=S)NCc3ccco3)cc2c1 (stereo not drawn),-2%,-24%,?,i,-2%
Cc1ccn2cc(-c3ccc(NC(=O)c4ccco4)cc3)nc2c1,9%,-21%,-92*,?,2%
COc1ccc2c(c1)OC[C@H]1[C@H]2N2C(=O)c3cc(C)ccc3NC(=O)[C@@]2(C)[C@H]1c1ccccc1,-1%,-9%,?,i,0%
Cc1ccc(S(=O)(=O)N(C)C)cc1NC(=O)COC(=O)c1ccc2c(=O)n3c(nc2c1)CCC3,9%,-17%,4,?,1%
CCOC(=O)c1c(CN(C)C)n(-c2ccccc2)c2cc(Br)c(OC)cc12,17%,-11%,-8,i,-2%
C[C@@H]1CN(Cc2ccc3c(c2)CN(Cc2cn[nH]c2-c2ccccc2)CCO3)C[C@H](C)O1,/,/,/,i,/
